Only some compounds are listed: those with a hit (about 5.2% of all), similar ones and a draw of the others.
CR mimetic SO: lowers age-related superoxide in aged yeast cells; 330,000 compounds, 0.18% hits; superoxide response (% of plate mean), % at 10 µM; S. cerevisiae aged cells, superoxide DHE fluorescence; stronger effect = lower value;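 active = superoxide response under a set limit, about three screen SD below normal, cut at about 65% in these data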;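 note: yeast aged for seven days with compound at 30 °C before DHE staining; 100% = average MFI of all compound-treated wells on the plate with controls excluded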
ALR H2O2 inh: blocks human ALR sulfhydryl oxidase activity; 290,000 compounds, 3.8% hits; AID 485317; purified ALR, DTT oxidation, H2O2 HRP-luminol luminescence; inhibition, % (concentration not given with the values); P55789;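 active = mean replicate inhibition above about 79%, with every replicate also reaching it, limit read from the data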
M18AAP inhibitor: PfM18AAP enzyme inhibition. inhibition, % at 7.35 µM. 290,000 compounds, 1.2% hits. recombinant PfM18AAP, H-Glu-NHMec fluorogenic cleavage;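 active = inhibition above the campaign mean inhibition over all tested compounds plus 3 SD, cut at about 28% in these data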;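 note: 0% = plate median of test compound wells and 100% = 2 mM ZnCl2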
APOBEC3G inh: APOBEC3G (human) deaminase inhibition. Q9HC16. recombinant A3G, ssDNA deamination FAM/TAMRA fluorescence. inhibition, % at 20 µM. 330,000 compounds, 0.28% hits. AID 493012;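 active = inhibition of at least 40% at 20 µM, with no more than 30% in the related APOBEC3A deaminase screen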;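 note: plate controls were DMSO wells with A3G for no effect and wells lacking A3G enzyme for full effect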
APOBEC3A inh: blocks human APOBEC3A ssDNA deamination; P31941; recombinant A3A, FAM/TAMRA ssDNA deamination fluorescence; inhibition, % at 20 µM; 330,000 compounds, 0.41% hits;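 active = at least 40% inhibition at 20 µM here, with at most 30% in a related deaminase screen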;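 note: plate controls were A3A with DMSO for no effect and wells lacking A3A enzyme for full effect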
CendR NRP1 mod: NRP-1/CendR interaction modulation; FAM-RPARPAR peptide binding to NRP-1, fluorescence polarization; O14786; AID 602438; 360,000 compounds, 0.85% hits; inhibition, % at 25 µM;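 active = inhibition or corrected inhibition above about 18%, plus a signal ratio from 0.5 to 1.5, limit read from the data, passing the limit was not always enough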
Target sequence (O14786 whole entry, looked up): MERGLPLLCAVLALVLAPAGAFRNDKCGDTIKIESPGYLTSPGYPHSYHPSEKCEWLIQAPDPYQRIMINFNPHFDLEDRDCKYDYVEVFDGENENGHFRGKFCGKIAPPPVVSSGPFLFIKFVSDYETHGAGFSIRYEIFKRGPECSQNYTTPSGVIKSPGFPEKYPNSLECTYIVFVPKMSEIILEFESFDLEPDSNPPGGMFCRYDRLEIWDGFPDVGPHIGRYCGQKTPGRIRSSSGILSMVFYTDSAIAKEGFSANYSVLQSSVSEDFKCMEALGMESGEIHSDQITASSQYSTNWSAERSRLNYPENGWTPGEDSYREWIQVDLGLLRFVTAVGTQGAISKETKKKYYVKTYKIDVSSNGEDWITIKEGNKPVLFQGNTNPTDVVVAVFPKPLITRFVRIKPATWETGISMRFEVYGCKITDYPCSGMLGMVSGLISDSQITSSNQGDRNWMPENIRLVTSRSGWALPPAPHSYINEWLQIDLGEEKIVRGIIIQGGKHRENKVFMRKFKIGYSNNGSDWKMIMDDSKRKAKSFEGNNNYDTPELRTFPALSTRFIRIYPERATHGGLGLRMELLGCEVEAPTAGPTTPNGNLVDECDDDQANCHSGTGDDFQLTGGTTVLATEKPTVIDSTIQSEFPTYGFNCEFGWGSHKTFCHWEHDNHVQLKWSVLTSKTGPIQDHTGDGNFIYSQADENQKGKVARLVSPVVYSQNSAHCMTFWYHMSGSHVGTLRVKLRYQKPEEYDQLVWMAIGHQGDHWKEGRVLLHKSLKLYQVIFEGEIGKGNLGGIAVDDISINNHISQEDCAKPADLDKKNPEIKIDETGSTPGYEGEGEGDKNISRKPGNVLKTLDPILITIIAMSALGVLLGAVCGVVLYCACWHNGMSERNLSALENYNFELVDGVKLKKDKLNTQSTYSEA
Starred values were filed as active, the others as inactive; x = no result given.

SMILES	CR mimetic SO	ALR H2O2 inh	M18AAP inhibitor	APOBEC3G inh	APOBEC3A inh	CendR NRP1 mod
COc1cccc(Cn2cnc3c(N)c(C)c(C)cc32)c1	109.9	33.2	1.5	-7.8	-5.4	2.0
Cc1ccnc(NC(=O)CS(=O)(=O)Cc2ccccc2)c1	105.7	-12.5	3.8	-1.1	3.5	-12.8
CC1(C)CC(=O)c2cc(C(=O)NC3CCSC3=O)c(=O)n(-c3ccccc3)c2C1 (stereo not drawn)	100.0	-0.7	-4.3	2.5	1.4	4.3
O=C(Nc1ccccc1)/C(=C\c1ccncc1)NC(=O)c1ccccc1	101.2	x	1.8	-4.8	-3.6	9.6
COc1ccc(C(=O)NCc2cccs2)cc1S(=O)(=O)N1CCOCC1	86.3	-7.0	-1.8	-1.0	2.8	3.4
COc1ccc(-c2nc(CCl)cs2)cc1	90.7	x	-9.0	-8.9	-4.0	-18.5
C/C(=N\Nc1nc2c(s1)CCCC2)c1ccccc1	87.9	x	14.5	-3.6	-3.5	-1.3
O=S(=O)(Nc1ccc(N2CCCCC2)cc1)c1ccc(F)cc1F	104.3	68.9	9.8	-3.6	-1.3	1.8
C=CCn1c(N)c(C(=O)N2CCOCC2)sc1=S	89.8	98.6*	-1.0	-6.9	-3.9	8.5
O=C1C2CCCN2C(=O)N1CCCN1CCN(c2cccc(Br)c2)CC1 (stereo not drawn)	107.9	85.4*	-12.6	28.2	-5.5	-0.2
CN(C)c1ccc(C(=S)N2CCOCC2)cc1	118.3	98.8*	-4.2	-5.8	-4.0	9.4
Cc1ccnc(NC(=O)COc2ccc3oc4c(c3c2)CCCC4)c1	106.0	2.4	-4.1	-2.2	-0.9	44.2*
O=c1cc(O)c2c(=O)n(Cc3ccccc3)c3ccccc3c2o1	70.4	x	3.0	-6.9	9.3	-15.4
Cn1c(CNC(=O)c2ccccc2F)nnc1SCC(=O)c1ccccc1	107.5	40.4	-1.5	-5.8	-3.6	27.0*
CCOc1ccccc1N1CC(C(=O)Nc2ccccc2N2CCCC2)CC1=O (stereo not drawn)	105.0	87.7*	x	3.1	-0.2	-4.9
CCOC(=O)c1c(N)sc2c1CCN(CCc1ccccc1)C2	91.3	-16.9	29.4*	-7.5	-3.4	-57.3
CCOC(=O)c1c(C)[nH]c(C(=O)Nc2ccc(C)c(Cl)c2)c1C	92.4	x	-12.2	0.9	0.9	x
CCOC(=O)C1CCN(S(=O)(=O)c2ccc(NC(=O)OC)cc2)CC1	95.9	-9.8	-7.2	1.6	1.7	-16.1
CS(=O)(=O)N(CC(=O)Nc1ccccc1-c1ccccc1)c1cccc(F)c1	101.7	-4.8	2.5	2.1	1.2	26.7*
Cc1nc(N=Nc2ccc(O)cc2)n[nH]1	88.3	94.1*	5.4	2.9	5.9	13.2
Cc1[nH]c2ccccc2c1C(=O)C(C)OC(=O)c1ccc(NC(=O)CC#N)cc1 (stereo not drawn)	100.1	99.8*	x	1.6	1.7	-0.1
CCOC(=O)C1=C(COC(=O)c2cccnc2Cl)NC(=O)NC1C (stereo not drawn)	98.9	-7.8	x	-5.8	-0.3	11.3
O=C(O)c1ccc(N2N=C(c3ccccc3)CC2c2ccccc2)cc1 (stereo not drawn)	102.0	92.0*	-1.5	10.8	-8.5	1.2
CCOC(=O)C1CCN(S(=O)(=O)c2ccc3c(c2)CCN3C(=O)C2CCC2)CC1	111.7	0.8	1.6	1.1	-1.8	22.2*
CC1(c2ccc3noc(-c4ccc(F)cc4)c3c2)OCCO1	103.7	x	-1.3	-2.7	-1.1	26.8*
CCc1cc(C(=O)c2ccc(OC)cc2)c(N)s1	85.6	98.9*	3.8	-13.2	-5.7	-6.8
Cn1cnc2cc(NCc3ccc(Cl)cc3)ccc21	101.2	94.3*	5.7	-2.4	-6.9	1.3

Screening results: PubChem BioAssay, several laboratories
